Test [1] is described as follows: inhibitors of TNFa-induced NFkB p65 translocation, primary screen, imaging, HUVEC, MLSMR starter and 10KST1 sets (AID 438).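 For inhibition: signal is the nuclear over cytoplasmic p65 intensity ratio per well.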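 Note: compound added about 3h40 before a 20 min TNFalpha stimulation.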 Particulars: HUVEC TNFa-induced p65 nuclear translocation; cell count: measured here: nuclei count (cytotoxicity indicator), at 2.08 µM; inhibition: at 2 µM, stronger effect = higher value, 0% TNFa-plus-vehicle, 100% no-TNFa wells.
Test [2] is described as follows: reduction of polyQ htt aggregates in cells – imaging, exon1htt(103Q)mCFP cells, high-content imaging, primary screen (AID 483;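 active = visual image review flags a hit and inhibition of aggregation exceeds 20%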;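 note: compound exposure lasted 3 days before fixation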;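 for nuclei count: percent of the per-plate median nuclei count of sample wells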). To be noted: exon1htt(103Q)mCFP cell line, aggregate imaging, at 2 µM; inhibition of aggregation: stronger effect = higher value; nuclei count: measured here: cell count, toxicity.
The nature of test [3]: endothelial E-selectin expression blockers – imaging, HUVEC, immunofluorescence, MLSMR starter and 10KST1 sets, primary screen (AID 487;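 active = visually confirmed hit in the image check and inhibition above 20%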;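 for inhibition: signal is fraction of cell area covered by stained E-selectin grains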;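 for nuclei count: 100% = median nuclei count of all wells on the same plate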). Particulars: HUVEC TNFalpha-induced E-selectin immunofluorescence imaging, at 2 µM; inhibition: stronger effect = higher value; nuclei count: measured here: cell number, toxicity.
Test [4] can be described thus: Primary imaging screen for DUSP6 inhibitors that restore phospho-Erk in transfected HeLa cells, chemical complementation (AID 609;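 active = compounds giving at least 50% inhibition in the cell-based MKP-3 phosphatase rescue imaging test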;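 for inhibition: phospho-Erk level distribution per well compared with pooled transfected vehicle control wells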). Particulars: HeLa MKP-3 transfected, phospho-Erk imaging KS statistic, at 10 µM, cells stimulated with TPA for 15 min.
The target of test [5] is Dual specificity protein phosphatase 6 (Homo sapiens) (UniProt Q16828). The test is described as above. Particulars: HeLa MKP-3 transfected, phospho-Erk imaging KS statistic; at 10 µM; stronger effect = higher value; cells stimulated with TPA for 15 min.
Chain of Dual specificity protein phosphatase 6 (Homo sapiens) (Q16828 whole entry, looked up): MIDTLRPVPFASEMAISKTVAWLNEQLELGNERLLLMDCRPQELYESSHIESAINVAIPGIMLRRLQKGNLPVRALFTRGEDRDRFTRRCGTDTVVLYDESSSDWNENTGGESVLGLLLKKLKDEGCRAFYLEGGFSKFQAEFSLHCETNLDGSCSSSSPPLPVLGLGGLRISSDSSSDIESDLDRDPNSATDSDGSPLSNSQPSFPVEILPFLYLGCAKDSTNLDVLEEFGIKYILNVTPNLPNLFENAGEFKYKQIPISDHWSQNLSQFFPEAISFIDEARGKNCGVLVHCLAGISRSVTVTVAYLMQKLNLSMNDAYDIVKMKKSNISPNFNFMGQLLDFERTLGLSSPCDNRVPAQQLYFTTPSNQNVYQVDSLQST
For test [6], the target named is Voltage-gated potassium channel subunit beta-2 (Rattus norvegicus) (UniProt P62483). As to the kind of experiment: inhibitors of rat Kvbeta2 reductase activity – biochemical, NADPH fluorescence, primary screen (AID 622;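 active = fluorescence slope higher than the sample average by over 3 SD, cut at about -0.22 in these data, passing the limit was not always enough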;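 note: slope of raw intensity against log time taken from 70 to 1610 s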). To be noted: recombinant KvBeta, 4-cyanobenzaldehyde reduction, at 10 µM, stronger effect = higher value.
Chain of Voltage-gated potassium channel subunit beta-2 (Rattus norvegicus) (P62483 whole entry, looked up): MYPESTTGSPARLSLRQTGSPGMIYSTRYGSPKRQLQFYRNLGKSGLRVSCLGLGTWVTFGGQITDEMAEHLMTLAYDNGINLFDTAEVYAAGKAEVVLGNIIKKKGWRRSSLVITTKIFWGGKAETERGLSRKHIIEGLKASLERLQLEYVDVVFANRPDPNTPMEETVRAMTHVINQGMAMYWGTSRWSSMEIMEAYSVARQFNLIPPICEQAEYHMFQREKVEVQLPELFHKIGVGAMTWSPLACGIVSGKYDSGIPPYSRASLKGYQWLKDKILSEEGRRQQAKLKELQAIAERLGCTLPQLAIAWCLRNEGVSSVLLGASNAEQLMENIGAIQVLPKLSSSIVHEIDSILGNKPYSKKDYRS
Test [7] has the same target. Description: enhancers of rat Kvbeta2 NADPH turnover – biochemical, NADPH fluorescence, primary screen (AID 623;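 active = NADPH fluorescence slope more negative than the mean of all samples by about 3 SD, 99.7% confidence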;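 note: fluorescence intensity change per second fitted from 20 to 320 s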). To be noted: Recombinant KvBeta, NADPH fluorescence decrease slope, 10 min; at 10 µM; stronger effect = lower value.
The target in test [8] is Muscarinic acetylcholine receptor M4 (Homo sapiens) (UniProt P08173). Description: M4-linked GIRK flux change, two-sided – cell-based, HEK293 M4/GIRK, thallium flux, BTC-AM, M4 allosteric agonist project, primary screen (AID 625;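 active = fluorescence slope after compound addition differing from the mean of all tested samples at 99.7% confidence, mostly higher but some lower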;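 note: thallium influx through GIRK channels coupled to M4 in HEK293 cells with BTC-AM dye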). Particulars: at 10 µM, actives lie on both sides.
Chain of Muscarinic acetylcholine receptor M4 (Homo sapiens) (P08173 whole entry, looked up): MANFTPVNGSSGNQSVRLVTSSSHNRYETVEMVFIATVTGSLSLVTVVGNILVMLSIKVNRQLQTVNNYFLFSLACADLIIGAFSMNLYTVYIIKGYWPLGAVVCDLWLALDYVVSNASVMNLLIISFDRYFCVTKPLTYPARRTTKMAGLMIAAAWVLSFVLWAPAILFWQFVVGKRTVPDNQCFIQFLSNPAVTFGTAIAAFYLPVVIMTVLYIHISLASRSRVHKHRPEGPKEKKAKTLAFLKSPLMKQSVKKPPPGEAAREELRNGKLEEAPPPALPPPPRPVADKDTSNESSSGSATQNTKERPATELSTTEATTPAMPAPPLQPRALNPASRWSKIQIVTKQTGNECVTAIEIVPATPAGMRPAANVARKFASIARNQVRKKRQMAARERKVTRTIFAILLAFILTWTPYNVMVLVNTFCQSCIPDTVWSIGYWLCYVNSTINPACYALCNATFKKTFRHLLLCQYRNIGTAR
Test [9] can be described thus: inhibitors of larval lipid processing in zebrafish, primary screen, whole organism, PED6 fluorescence, gall bladder and intestine (AID 686;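 active = a full or partial loss of lipid-probe fluorescence in the fish gall bladder, intestine or both, judged by eye; inactive = no fluorescence loss, or compound toxic to the fish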;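 note: larvae 5 to 7 days old with five fish per well; signal comes from phospholipase A2 cleavage of quenched PED6 carried via bile; overnight exposure to compound and PED6 before scoring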). To be noted: Zebrafish larvae PED6 lipid processing, fluorescence scoring; screened at 20 µM (by protocol).
Test [10] can be described thus: loss of swimming-algae plug formation – whole organism, Chlamydomonas reinhardtii, WT vs cilia-less mutant, absorbance, 96-well, primary screen (AID 463189;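 active = inhibition at or above 50% relative to wild type and mutant plate controls; inactive = inhibition below 50%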;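 note: 0% = wild type cc124 cells in DMSO and 100% = ciliumless bld1 mutant cells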). Particulars: Chlamydomonas reinhardtii gravitaxis, OD600 absorbance, 2 days; at 10 µM; stronger effect = higher value.
Test [11] is described as follows: blockers of RIG-like receptor reporter activation – cell-based, Sendai virus stimulus, luciferase, 10K MLSCN set, TLR/RLR signaling modifier project, primary screen (AID 602276;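 active = inhibition at or above 50% at 10 µM; inactive = inhibition below 50%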;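 note: firefly luciferase from ISG56 promoter only with Renilla not read in this screen; 0% = Sendai virus plus DMSO and 100% = medium plus DMSO without virus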). To be noted: HEK293 RL24 IRF3 luciferase reporter, at 10 µM, stronger effect = higher value.
Test [12] is described as follows: TLR3 IRF3 reporter activation blockers – cell-based, poly I:C stimulus, luciferase, 10K MLSCN set, primary screen (AID 602277;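 active = inhibition of the reporter signal at or above 50%; inactive = inhibition below 50%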). Particulars: HEK293-TLR3 RL24 IRF3 luciferase reporter, at 10 µM, stronger effect = higher value.
The mark [13] stands for this setting: measured here: cell density z-score.
Setting [14] is: measured here: nuclear c-Myc green intensity z-score.
Setting [15] is: measured here: nuclear pErk red intensity z-score, stronger effect = higher value.

The source made the active and inactive calls.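 Rule for the calls, unless noted: active = inhibition above 20% together with a positive visual image hit; inconclusive = visual image hit but inhibition not above 20%; inactive = no visual image hit.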

Turning to `CCOC(=O)C1=C(CSc2nc(C)cc(C)c2C#N)OC(N)=C(C#N)C1c1cccs1` (stereo not given), in test [1], the cell count came to 502. For the same molecule, the inhibition in test [1] is 7.3% (inactive); in test [3], -103% (inactive); in [5] it was -2.47% (inactive); in test [10], 8.41% (inactive); in [11] it was 13.2% (inactive); in test [12] it was 23.4% (inactive). In [2], the inhibition of aggregation was -14.2% (inactive). The nuclei count came out at 102% in test [2] and 95% in [3]. Besides, the values for the z-score in test [4] (setting [13]), in test [4] (setting [14]) and in test [4] (setting [15]) were 0.722, -1.39 and -0.564, respectively. Moreover, the fluorescence slope in test [6] was -0.493 (inactive); in [8], 0.00829 (inactive). Further, in test [7], the NADPH fluorescence slope was -2.9e-05 (inactive). For the same molecule, the call in test [9] was inactive.
In the case of `CCn1nc(NC(=O)c2cccnc2)c2cc3ccccc3nc21`, in test [1], the cell count was determined as 522. Besides, the inhibition in [1] is -0.4% (inactive); in test [3] it was -29.4% (inactive); in test [5] it was -6.48% (inactive); in [10], 3.52% (inactive); in test [11] it was 10.7% (inactive); in test [12], -6.02% (inactive). Moreover, the inhibition of aggregation in test [2] was -3.3% (inactive). Besides, the nuclei count turned out to be 104% in [2] and 133% in test [3]. Moreover, the z-score was 0.0666 in [4] (setting [13]), 1.36 in test [4] (setting [14]) and -0.336 in test [4] (setting [15]). Besides, the fluorescence slope is -0.423 (inactive) in test [6] and 0.00509 (inactive) in test [8]. Also, the NADPH fluorescence slope in test [7] was -3.9e-05 (inactive). Further, the call in [9] was inactive.
With `Cc1cc2c(c(=O)o1)C(Cc1ccccc1)C(C#N)=C(N)O2` (stereo not given), in [1], the cell count worked out at 706. The inhibition in test [1] was -3.3% (inactive); in test [3] it was -45.5% (inactive); in [5], 9.61% (inactive); in test [10] it was 9.12% (inactive); in test [11], 13.9% (inactive); in test [12], 19% (inactive). Also, in test [2], the inhibition of aggregation was -2.1% (inactive). The figures for the nuclei count in [2] and in test [3] were 80.9% and 126%, respectively. Further, the z-score in [4] (setting [13]) was -1.29; in [4] (setting [14]), 0.225; in [4] (setting [15]), 1.32. Moreover, the fluorescence slope in test [6] was -0.44 (inactive); in test [8] it was 0.00523 (inactive). The NADPH fluorescence slope in test [7] was -4.7e-05 (inactive). The result in test [9] was inactive.
Take `COc1ccc(CCn2c(=N)c(C(=O)NCc3ccco3)cc3c(=O)n4ccccc4nc32)cc1`: the cell count in [1] stood at 496. In addition, the inhibition was -4.9% (inactive) in [1]; -63.3% (inactive) in test [3]; 24.3% (inactive) in test [5]; -7.81% (inactive) in test [10]; 5.21% (inactive) in test [11]; 17.8% (inactive) in test [12]. In addition, in [2], the inhibition of aggregation is -10% (inactive). The nuclei count was found to be 94.4% in test [2] and 108% in test [3]. The z-score was 0.843 in test [4] (setting [13]), 0.0165 in [4] (setting [14]) and -1.15 in [4] (setting [15]). The fluorescence slope in test [6] is -0.516 (inactive); in test [8], 0.00166 (active). Moreover, the NADPH fluorescence slope in [7] was -1.6e-05 (inactive). Also, the molecule was called inactive in [9].
With `Cn1c(=O)c2c(nc(Br)n2CCSc2ncccn2)n(C)c1=O`, the cell count in [1] was 606. Besides, the inhibition in test [1] was -12.8% (inactive); in test [3], -13.4% (inactive); in test [5], 21.4% (inactive); in [10], 36.1% (inactive); in test [11], 5.45% (inactive); in test [12], 6.81% (inactive). Besides, the inhibition of aggregation in test [2] was 5.2% (inactive). Also, the nuclei count in test [2] was found to be 103%; in [3] it was 150%. In addition, the z-score in [4] (setting [13]) is 0.427; in test [4] (setting [14]), -0.0194; in test [4] (setting [15]), -1.04. The results for the fluorescence slope in [6] and in test [8] were -0.364 (inactive) and 0.00613 (inactive), respectively. Also, the NADPH fluorescence slope in test [7] is -1.4e-05 (inactive). Moreover, the molecule was classed as inactive in test [9].

What is called inhibition is the change of the read-out against control, counted positive when it falls.

For the origin of these results see PubChem BioAssay.
